Inconclusive results are not listed. Active and inactive are the calls of the source. Calls come from the whole dose curve.
Experiments:
[1] = Primary qHTS for inhibitors of SARS-S pseudo-typed particle cell entry (AID 1479145); note: nearly all actives have a fitted effect of over 45% in size
[2] = Primary qHTS for Huh7 cytotoxicity: counterscreen for inhibitors of MERS-S pseudotyped particle cell entry (AID 1479147)
[3] = Primary qHTS for inhibitors of MERS-S pseudo-typed particle cell entry (AID 1479149); note: nearly all actives have a fitted effect of over 60% in size
[4] = Primary qHTS for Vero E6 cytotoxicity: counterscreen for inhibitors of SARS-S pseudo-typed particle cell entry (AID 1479150)

Measured: Potency

CC(=O)Oc1c(C)c(C)c2c(c1C)CC[C@@](C)(CCC[C@H](C)CCC[C@H](C)CCCC(C)C)O2
inactive: [1] | [2] | [3] | [4]

O=c1cc(CO)occ1O
inactive: [1] | [2] | [3] | [4]

C[C@@H]1C[C@H]2[C@@H]3CCC4=CC(=O)C=C[C@]4(C)[C@@]3(F)[C@@H](O)C[C@]2(C)[C@H]1C(=O)CO
inactive: [1] | [2] | [3] | [4]

CC(COc1ccccc1)NC(C)C(O)c1ccc(O)cc1 (configuration not stated)
inactive: [1] | [2] | [3] | [4]

CCCCNc1cc(C(=O)O)cc(S(N)(=O)=O)c1Oc1ccccc1
inactive: [1] | [2] | [3] | [4]

CCO[C@@H]1O[C@H](C(COCc2ccccc2)OCc2ccccc2)[C@H](OCc2ccccc2)[C@H]1O (some centres not stated)
inactive: [1] | [2] | [3] | [4]

CC(C(=O)O)c1ccc2c(c1)Cc1cccnc1O2 (configuration not stated)
inactive: [1] | [2] | [3] | [4]

CC(=O)N(CC(=O)N(C)C)c1ccccc1
inactive: [1] | [2] | [3] | [4]

CC[N+]1(CC)CCC(=C(c2ccccc2)c2ccccc2)C1C (configuration not stated)
inactive: [1] | [2] | [3] | [4]

COc1ccc2c(c1OC)C(=O)O[C@@H]2[C@H]1c2c(cc3c(c2OC)OCO3)CCN1C
inactive: [1] | [2] | [3] | [4]

COc1cccc(N(C)C(=S)Oc2ccc3c(c2)CCCC3)n1
inactive: [1] | [2] | [3] | [4]

CCC(=O)O[C@]1(C(=O)COC)[C@@H](C)C[C@H]2[C@@H]3CCC4=CC(=O)C=C[C@]4(C)C3(F)[C@@H](O)C[C@@]21C (some centres not stated)
inactive: [1] | [2] | [3] | [4]

CC(C)(C)C(=O)C(Oc1ccc(Cl)cc1)n1ccnc1 (configuration not stated)
inactive: [1] | [2] | [3] | [4]

CC(=O)OC[C@H]1O[C@@](COC(C)=O)(O[C@H]2O[C@H](COC(C)=O)[C@@H](OC(C)=O)[C@H](OC(C)=O)[C@H]2OC(C)=O)[C@@H](OC(C)=O)[C@@H]1OC(C)=O
inactive: [1] | [2] | [3] | [4]

COc1cc(NS(=O)(=O)c2ccc(N)cc2)ncn1
inactive: [2] | [3] | [4]

CN1CCC(=C2c3ccccc3CC(=O)c3sccc32)CC1
inactive: [2] | [3] | [4]
